The compounds below were run against Epidermal growth factor receptor (Homo sapiens) (UniProt P00533) (assay: EGFR binders on small-molecule microarrays, primary screen, biochemical, small-molecule microarray, 635 nm fluorescence (AID 1104;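 note: score merges 667 nm emission intensity with spot signal to noise over triplicate slides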)). Conditions: EGFR binding, higher = more signal.
Sequence of Epidermal growth factor receptor (Homo sapiens) (P00533 whole entry, looked up): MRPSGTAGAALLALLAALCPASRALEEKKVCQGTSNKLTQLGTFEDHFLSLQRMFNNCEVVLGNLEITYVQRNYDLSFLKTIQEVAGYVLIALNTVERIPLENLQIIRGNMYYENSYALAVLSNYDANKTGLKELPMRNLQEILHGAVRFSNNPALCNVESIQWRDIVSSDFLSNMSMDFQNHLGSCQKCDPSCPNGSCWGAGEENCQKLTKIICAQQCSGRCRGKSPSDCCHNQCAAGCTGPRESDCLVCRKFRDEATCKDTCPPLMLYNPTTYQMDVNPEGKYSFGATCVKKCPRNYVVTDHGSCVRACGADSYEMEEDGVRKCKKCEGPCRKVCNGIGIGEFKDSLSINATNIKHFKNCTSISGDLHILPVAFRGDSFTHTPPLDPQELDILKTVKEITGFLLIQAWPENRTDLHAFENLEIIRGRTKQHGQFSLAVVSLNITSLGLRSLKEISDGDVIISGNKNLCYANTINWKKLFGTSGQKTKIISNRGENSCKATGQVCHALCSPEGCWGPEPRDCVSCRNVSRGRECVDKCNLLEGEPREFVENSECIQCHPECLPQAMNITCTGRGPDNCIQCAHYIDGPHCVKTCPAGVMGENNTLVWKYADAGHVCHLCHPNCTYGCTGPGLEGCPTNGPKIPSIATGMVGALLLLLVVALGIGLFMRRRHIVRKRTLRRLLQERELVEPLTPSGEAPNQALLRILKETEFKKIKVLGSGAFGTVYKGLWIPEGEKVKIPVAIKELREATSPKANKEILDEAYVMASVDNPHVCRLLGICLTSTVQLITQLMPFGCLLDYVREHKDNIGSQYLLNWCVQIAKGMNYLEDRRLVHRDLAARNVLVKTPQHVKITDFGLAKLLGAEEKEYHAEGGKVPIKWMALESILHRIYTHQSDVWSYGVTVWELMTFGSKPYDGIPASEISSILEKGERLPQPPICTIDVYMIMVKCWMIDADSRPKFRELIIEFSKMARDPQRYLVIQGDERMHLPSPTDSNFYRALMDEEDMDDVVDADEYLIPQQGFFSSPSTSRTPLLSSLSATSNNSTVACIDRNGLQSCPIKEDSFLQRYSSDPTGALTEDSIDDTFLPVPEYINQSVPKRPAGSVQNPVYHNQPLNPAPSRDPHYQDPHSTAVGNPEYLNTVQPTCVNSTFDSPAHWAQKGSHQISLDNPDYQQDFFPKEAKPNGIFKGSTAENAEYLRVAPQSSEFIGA

Structure (SMILES) | composite z-score
O=C(O)[C@H](Cc1ccccc1)n1cc(-c2ccccn2)nn1 | 0.211
COC(=O)c1c(CC[C@@H](CO)NC(=O)N[C@H](Cn2cc(-c3ccccc3C)nn2)C(C)C)oc(C(C)=O)c1C(=O)OC | -0.937
COc1ccc(NN2C(C(O)c3ccco3)C=CC3C(=O)N(C4CCCCC4)C(=O)C32)cc1 (stereo not given) | 0.423
Cc1c(NC(=O)/C(C#N)=C/C=C/c2ccc(N(C)C)cc2)c(=O)n(-c2ccccc2)n1C | 0.994
CN1C2C=C(CCCO)C(C3C(=O)N(C(N)=O)C(=O)C32)C1c1cccs1 (stereo not given) | -0.259
CC(C)CNC(=O)[C@@]1(c2ccc([N+](=O)[O-])cc2)CC(=O)N(C2CCCCC2)[C@@H]1c1ccc(CO)cc1I | -0.519
COCCOC(=O)N1C(=O)[C@@]2(c3cc(C#CC4(O)CCCCCC4)ccc31)[C@H](C(N)=O)[C@H]1C(=O)O[C@H](c3ccccc3)[C@H](c3ccccc3)N1[C@@H]2c1ccc(O)cc1 | 0.406
COC(=O)[C@@]1(Cc2ccccc2)[C@H]2c3cc(C(=O)N4CCCC4)n(Cc4cc(F)cc5c4OCOC5)c3C[C@H]2CN1C(=O)c1ccccc1 | -0.12
CCOC(=O)C[C@H]1[C@H](OC(=O)c2ccccc2-c2ccccc2)[C@@H](NC(=O)CC(C)C)c2cc(OCCCO)ccc2N1C(=O)c1ccc2ccccc2n1 | 0.159
C=CCN1Cc2ccccc2C[C@@]2(N=C(c3ccc(OCCCO)cc3)O[C@H]2c2ccccc2)C1=O | 0.147
COCCOC(=O)N1C(=O)[C@@]2(c3cc(C#CC4(O)CCCCCC4)ccc31)[C@H](C(=O)N1CCCCCCC1)[C@H]1C(=O)O[C@H](c3ccccc3)[C@H](c3ccccc3)N1[C@@H]2c1ccc(OCCO)cc1 | 1.46
CN1C(=O)C2C=CC(C(O)c3c(F)cccc3Cl)N(Nc3ccccc3)C2C1=O (stereo not given) | 0.257
CCCC=C(CCC)[C@@H](NP(=O)(c1ccccc1)c1ccccc1)c1ccc(C(F)(F)F)cc1 | -0.0267
O=C1O[C@@H](c2ccccc2)[C@@H](c2ccccc2)N2[C@@H](c3ccc(O)cc3)[C@]3(C(=O)Nc4ccc(C#CCCO)cc43)[C@@H](C(=O)NC[C@H](O)c3ccccc3)[C@H]12 | -0.637
CCN(CC)c1ccc(N2CC=CC34O[C@@H]5/C=C\CCC(C)OC(=O)C5[C@H]3C(=O)N(CCO)[C@@H]4C2=O)cc1 (stereo not given in full) | -0.968
Cc1ccc(S[C@]2(C(=O)NCCN3CCOCC3)CC(=O)N(Cc3ccccc3C(F)(F)F)[C@@H]2c2ccc(CO)cc2I)cc1 | -0.842
C=CCNC(=O)[C@@H]1[C@H]2C(=O)O[C@H](c3ccccc3)[C@H](c3ccccc3)N2[C@H](c2ccc(OCCO)cc2)[C@@]12C(=O)N(C(=O)OCCOC)c1ccc(C#CC3=CCCCC3)cc12 | 0.552
COC(=O)[C@@]1(Cc2ccccc2)[C@H]2c3cc(C(=O)N4CCCC4)[nH]c3C[C@H]2CN1C(=O)c1ccccc1 | -0.478

Structure (SMILES) | composite z-score
C=CCOC(=O)[C@@H]1[C@H]2C(=O)O[C@H](c3ccccc3)[C@H](c3ccccc3)N2[C@H](c2ccc(OCCOC(=O)[C@H]3C[C@H]4C(=O)N[C@@H](CCCC[N+](C)(C)C)C(=O)N4[C@H]3c3ccc(O)cc3)cc2)[C@@]12C(=O)Nc1ccc(I)cc12 | 1.18
COc1c(C)cc(-c2cc3c(c(Cc4ccccc4)n2)[Si](C(C)C)(C(C)C)OC3)cc1C | 0.181
COCCOC(=O)N1C(=O)[C@@]2(c3cc(C#CC4(O)CCCCCC4)ccc31)[C@H](c1ccccc1OCCO)N1[C@H](c3ccccc3)[C@H](c3ccccc3)OC(=O)[C@H]1[C@@H]2C(N)=O | 0.442
CC(C)C(O)C1C=CC2C(=O)N(C)C(=O)C2N1Nc1ccccc1 (stereo not given) | -0.0756
CC(=O)N1Cc2ccccc2C[C@]2(N=C(c3ccc(OCCCO)cc3)O[C@@H]2c2ccccc2)C1=O | 0.17
CCOC(=O)[C@@H]1[C@@H]2C(=O)N(CC)C(=O)[C@@H]2C[C@@H]1Sc1ccccc1 | 0.169
O=C1OCCC=C[C@H]2OC34C=CCN(c5ccc(Cl)cc5)C(=O)[C@H]3N(CCCCCO)C(=O)[C@@H]4C12 (stereo not given in full) | -0.935
COc1ccc(CCNC(=O)[C@@]2(Sc3ccc(C)cc3)CC(=O)N(Cc3cc(C(F)(F)F)cc(C(F)(F)F)c3)[C@@H]2c2ccc(CO)cc2I)cc1 | -1.06
COC(=O)[C@@]1(Cc2ccc(OC)cc2)[C@H]2c3cc(C(=O)N4CCCC4)n(CCc4cc5ccccc5[nH]4)c3C[C@H]2CN1C(=O)c1ccccc1 | 0.124
COc1ccc(NN2C(C(O)c3ccccn3)C=CC3C(=O)N(C4CCCCC4)C(=O)C32)cc1 (stereo not given) | 0.224
CN(C)CCCCNC(=O)[C@H]1C[C@H]2C(=O)N[C@@H](CCCCN(C)C)C(=O)N2[C@H]1c1cccc(OCCO)c1 | 0.514
CC(C)(C)OC(=O)CC[C@]1(C(=O)O)N=C(c2ccc(OCCCO)cc2)O[C@H]1c1ccccc1 | -0.329
COCCOC(=O)N1C(=O)[C@@]2(c3cc(C#Cc4ccc(OC)cc4)ccc31)[C@H](C(=O)NC[C@H](O)c1ccccc1)[C@H]1C(=O)O[C@H](c3ccccc3)[C@H](c3ccccc3)N1[C@@H]2c1ccc(O)cc1 | 0.725
C[C@]1(C(=O)NC2CC2)c2ccccc2C(=O)N(Cc2ccc(OC(F)(F)F)cc2)[C@H]1c1ccc(CO)cc1 | -0.617
C=CC[C@@]1(C(=O)O)N=C(c2ccc(OCCCO)cc2)O[C@@H]1c1ccccc1 | -1.9
COC(=O)C1(Cc2ccccc2)C=C2C(=C(C(C)C)C(=O)C2C)CN1 (stereo not given) | -0.449
COc1ccc(C#Cc2ccc3c(c2)[C@]2(C(=O)N3)[C@H](C(=O)N3CCc4cc(OC)c(OC)cc4C3)[C@H]3C(=O)O[C@H](c4ccccc4)[C@H](c4ccccc4)N3[C@@H]2c2ccc(O)cc2)cc1 | 0.537

Reference: PubChem BioAssay
